FMDV inh = foot and mouth disease virus antiviral activity; Potency, µM (series often up to 57.9 µM), usual class: inhibitors; 410,000 tested, 1.2% active; AID 1159524; FMDV antiviral cell-based qHTS; calls by dose curve; tested in HEK293T cells; note: read-out not given here; nearly all actives have a fitted effect of over 45% in size
FBPA Giardia inh = inhibitors of Giardia lamblia fructose-1,6-bisphosphate aldolase; A8B2U2; purified Giardia FBPA; Potency, µM (series often up to 59.6 µM), most hits filed as inhibitors; 290,000 tested, 0.71% active; AID 2451; note: nearly all actives have a fitted effect of over 55% in size
Target sequence (A8B2U2 whole entry, looked up): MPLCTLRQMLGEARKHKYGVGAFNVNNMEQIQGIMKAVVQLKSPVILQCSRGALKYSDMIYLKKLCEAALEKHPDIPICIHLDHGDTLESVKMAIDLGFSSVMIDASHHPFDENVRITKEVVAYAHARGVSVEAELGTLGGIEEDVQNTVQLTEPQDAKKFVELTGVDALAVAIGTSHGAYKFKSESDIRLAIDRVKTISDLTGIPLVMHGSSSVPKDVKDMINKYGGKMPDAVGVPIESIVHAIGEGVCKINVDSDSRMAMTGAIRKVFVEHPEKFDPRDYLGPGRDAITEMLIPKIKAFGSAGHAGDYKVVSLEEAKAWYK
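40 nM FBPA preincubated 10 min at RT with compound (up to 57.5 uM final), then substrate plus GAPDH/TPI/NAD/arsenate coupling and diaphorase/resazurin added. Fluorescence read after 20 min at RT, 525/598 nm.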
Sm TGR block = inhibitors of Schistosoma mansoni thioredoxin glutathione reductase; 360,000 tested, 3% active; purified TGR, DTNB reduction, TNB absorbance 405 nm; AID 485364; Potency, µM (series often up to 114 µM), most hits filed as inhibitors; note: nearly all actives have a fitted effect of over 60% in size
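Kinetic colorimetric format: TGR-catalysed, NADPH-driven DTNB reduction monitored via TNB absorbance. Enzyme dispensed at 20 nM; compound exposure 15 min at room temperature before reaction start.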
RE007 growth inh = less growth of the S. pombe RE007 Vpr strain; 360,000 tested, 0.21% active; AID 651644; Potency, µM (doses to about 92.2 µM), most hits filed as inhibitors; S. pombe RE007 Vpr strain, BacTiter-Glo ATP luminescence, 24 h; active = well fitted falling curve with a large enough effect; inconclusive = small, poorly fitted or top-dose-only effect; inactive = no such curve, though single readings can be large or run the other way; note: nearly all actives have a fitted effect of over 50% in size
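Fission yeast strain RE007, carrying one chromosomally integrated HIV-1 vpr copy, was seeded at OD 0.01 in PMG+AL medium with 23 nL pinned compound. After 24 h at 30 °C and 99% humidity, viability was read by BacTiter-Glo luminescence.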
HCMV inh = blocks human cytomegalovirus replication; activity change, negative = inhibition, % at 57.5 µM; HFF cells, HCMV-luciferase reporter, 72 h; stronger effect = lower value; AID 1259415; 410,000 tested, 4.5% active; in the data active = activity change below about -60%; inconclusive = no clear call, values can overlap the other calls; inactive = above about -39%
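Human foreskin fibroblasts infected with luciferase-reporter HCMV at MOI 1 PFU/cell, compounds at two doses. Luciferase measured 72 h post infection; normalized to buffer-only basal and Salinomycin (10uM) controls.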
Tb PYK inh = inhibitors of Trypanosoma brucei pyruvate kinase; 410,000 tested, 0.12% active; TbPYK enzyme, Kinase-Glo Plus ATP luminescence, 45 min; Q57TT1; AID 624173; Potency, µM (doses to about 76.8 µM), usual class: inhibitors; note: nearly all actives have a fitted effect of over 50% in size
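Enzyme and substrate buffer are dispensed first and compound is pin-transferred. ADP at 130 uM final then starts the reaction, which runs 45 min at room temperature. Detection reagent is added for 10 min before luminescence is imaged.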
A number is an active result; [ ] = remark or other dose. This is a sample that favours compounds with a hit; in the whole collection about 7.7% have one here. Unless noted, calls come from the whole dose curve; as a rule, active = well fitted curve in the direction sought with a large enough effect; inconclusive = small, poorly fitted or top-dose-only effect, or another doubt; inactive = no such curve, though single readings can be large; an effect the other way counts as inactive or inconclusive.

`CC(=O)c1c(C)n(-c2cccc(Cl)c2)c2ccc(O)cc12` gave FMDV inh inactive, FBPA Giardia inh inactive, Sm TGR block inactive, RE007 growth inh inactive, HCMV inh -68.2 and Tb PYK inh inactive.
Screening O=C(Nc1ccccc1F)c1ccc([N+](=O)[O-])s1 returned FMDV inh inactive, FBPA Giardia inh inactive, Sm TGR block inconclusive, RE007 growth inh inconclusive, HCMV inh inconclusive and Tb PYK inh inactive.
For Cc1cc(NC(=O)CSc2c3c(nc4ccccc24)CCC3)no1 the results were FMDV inh inconclusive, FBPA Giardia inh inactive, Sm TGR block inactive, RE007 growth inh inactive, HCMV inh inactive and Tb PYK inh inactive.
Screening COc1ccccc1NS(=O)(=O)c1cc(NC(=O)c2ccc(Cl)nc2)ccc1Cl returned FMDV inh 10µM, FBPA Giardia inh inactive, Sm TGR block inactive, RE007 growth inh inactive, HCMV inh -98 and Tb PYK inh inactive.
Screening COc1ccc(COCC(O)CN2CCC(CN3C(=O)c4cccc5cccc(c45)C3=O)CC2)cc1OC (stereo unspecified) returned FMDV inh inconclusive, FBPA Giardia inh inactive, Sm TGR block inactive, RE007 growth inh inactive, HCMV inh inactive and Tb PYK inh inactive.
`CCOc1ccccc1NC(=O)c1ccc(C(=O)Nc2ccccc2OCC)cc1` gave FMDV inh inactive, Sm TGR block inactive, HCMV inh inactive and Tb PYK inh inactive.
CCOC(=O)c1c(-c2ccc(C)o2)csc1NC(=O)COC(=O)c1ccc(NC(N)=O)cc1 was read as FMDV inh inconclusive, FBPA Giardia inh inactive, Sm TGR block 10µM, RE007 growth inh inactive, HCMV inh inactive and Tb PYK inh inactive.
For O=C1Nc2ccccc2/C1=N/N=C/c1ccc(-c2ccc([N+](=O)[O-])cc2)o1 the results were FMDV inh inactive, FBPA Giardia inh inactive, Sm TGR block inactive, RE007 growth inh inactive, HCMV inh -83 and Tb PYK inh inactive.
Screening O=C(CSc1nnc(-c2ccco2)o1)c1ccc[nH]1 returned FMDV inh inactive, FBPA Giardia inh inactive, Sm TGR block 28µM, RE007 growth inh inactive, HCMV inh inactive and Tb PYK inh inactive.
COc1cc(/C=N/NC(=O)c2cccc(NC(=O)c3ccccc3)c2)ccc1O was read as FMDV inh inactive, FBPA Giardia inh inactive, Sm TGR block inactive, RE007 growth inh inactive, HCMV inh -82 and Tb PYK inh inactive.
For COc1ccccc1N=Nc1ccc(O)c2ncccc12 the results were FMDV inh inactive, FBPA Giardia inh inconclusive, Sm TGR block inactive, RE007 growth inh inconclusive, HCMV inh -73.4 and Tb PYK inh inactive.
`COc1ccc(Cl)cc1-c1ccc(C(=O)O)s1` gave FBPA Giardia inh inactive.
Screening COc1ccc(-n2c(-c3ccc(Br)cc3)nc(=S)c3c2CCCC3)cc1 returned FMDV inh inactive, FBPA Giardia inh inactive, Sm TGR block inconclusive, RE007 growth inh inactive, HCMV inh inactive and Tb PYK inh inactive.
O=C(OCC(=O)N1CCCC1)c1cc([N+](=O)[O-])ccc1Cl was read as FMDV inh 10µM, FBPA Giardia inh inactive, Sm TGR block inactive, RE007 growth inh inactive, HCMV inh inactive and Tb PYK inh inactive.
Screening COc1cc(OC)cc(C(=O)Nc2ccc3c(c2)N(C2CCCC2)C(=O)c2ccccc2S3)c1 returned FMDV inh inactive, Sm TGR block inactive, HCMV inh inconclusive and Tb PYK inh inactive.
Screening CCCCOc1ccc(C2c3c(-c4ccccc4O)n[nH]c3C(=O)N2Cc2ccncc2)cc1OC (stereo unspecified) returned FMDV inh inactive, Sm TGR block inactive, HCMV inh inactive and Tb PYK inh inactive.
`Cc1ccc(-c2csc(=S)[nH]2)cc1` gave FMDV inh inactive, FBPA Giardia inh inactive, Sm TGR block inactive, RE007 growth inh inactive, HCMV inh inactive and Tb PYK inh inconclusive.
CCOc1ccc(CCN2C(=S)N([C@@H](Cc3ccc(O)cc3)CN3CCCC3CN3C(=S)NC[C@@H]3Cc3ccc(O)cc3)C[C@@H]2CC(C)C)cc1 (stereo partly specified) was read as FMDV inh inconclusive, RE007 growth inh inactive, HCMV inh -79.5 and Tb PYK inh inactive.
Screening COc1ccc(-c2nc(SC)n(C)c(=O)c2C#N)cc1OC returned FMDV inh inactive, FBPA Giardia inh inactive, Sm TGR block inactive, RE007 growth inh inactive, HCMV inh -61 and Tb PYK inh inactive.
CC(=O)c1ccc(N/N=C(/C(N)=O)C2=NC(C)(C)Cc3ccccc32)cc1 was read as FMDV inh inactive, FBPA Giardia inh inactive, Sm TGR block inactive, RE007 growth inh inactive, HCMV inh inconclusive and Tb PYK inh inactive.
`O=C(O)c1ccc(S(=O)(=O)c2ccccc2C(=O)O)c([N+](=O)[O-])c1` gave FMDV inh inactive, FBPA Giardia inh inconclusive, Sm TGR block inactive, RE007 growth inh inactive, HCMV inh inactive and Tb PYK inh inactive.
Screening CCOC(=O)N1CCc2c(sc(NCc3cccs3)c2C(=O)Nc2cc(OC)ccc2OC)C1 returned FMDV inh inactive, Sm TGR block inactive, HCMV inh inactive and Tb PYK inh inconclusive.
Cc1ccc(N=N/C(=C\O)C(=O)c2ccncc2)cc1 was read as FMDV inh inconclusive, FBPA Giardia inh inactive, Sm TGR block inactive, RE007 growth inh 20µM, HCMV inh inactive and Tb PYK inh inactive.
`COc1ccc(-n2c(=O)cnc3cnc(N(C)C)nc32)cc1` gave FMDV inh inactive and FBPA Giardia inh inactive.
Cc1ccc(-c2nnc(Nc3cccc(Cl)c3)c3ccccc23)cc1S(=O)(=O)NCC1CCCO1 (stereo unspecified) was read as FMDV inh inactive, Sm TGR block inactive, HCMV inh -65 and Tb PYK inh inactive.
O=C(Nc1cccc(C(=O)OCc2cc(=O)n3ccsc3n2)c1)c1ccc(F)cc1 was read as FMDV inh inactive, Sm TGR block inactive, HCMV inh inactive and Tb PYK inh inactive.
Cc1cn2c(=O)cc(COC(=O)c3cccc(NC(=O)COc4ccc(Cl)cc4)c3)nc2s1 was read as FMDV inh inactive, Sm TGR block inactive, HCMV inh inactive and Tb PYK inh inactive.
Screening CCCCCCS(=O)Cc1ccccc1 (stereo unspecified) returned FMDV inh inactive, FBPA Giardia inh inactive, Sm TGR block inactive, RE007 growth inh inactive, HCMV inh inactive and Tb PYK inh inactive.
Screening Cc1c(Cl)cccc1NC(=S)NN1CCOCC1 returned FMDV inh inactive, FBPA Giardia inh inactive, Sm TGR block 32µM, RE007 growth inh inactive, HCMV inh inactive and Tb PYK inh inactive.
Screening CC(C)(C)OC(=O)NCCc1nnc(S(=O)(=O)Cc2ccc(Cl)cc2Cl)o1 returned FMDV inh inconclusive, FBPA Giardia inh inactive, Sm TGR block 0.89µM, RE007 growth inh inactive, HCMV inh inactive and Tb PYK inh inactive.
Screening CCOc1cc(C(=O)CSc2nnc(CNc3ccc(Cl)cc3)o2)ccc1NC(=O)CC returned FMDV inh inconclusive, FBPA Giardia inh inactive, Sm TGR block inactive, RE007 growth inh inactive, HCMV inh -87 and Tb PYK inh inactive.
COc1ccc(Cl)cc1NC(=O)Cn1ccn(Cc2ccc(C)cc2)c(=O)c1=O was read as FMDV inh inactive, Sm TGR block inactive, HCMV inh inactive and Tb PYK inh inactive.
